Source: PubChem (Broad Institute)
C2C12 statin: suppressors of statin myotoxicity in C2C12 myotubes, primary screen, cell-based, single point, plate reader | actives 0.78% (n = 330,000) | C2C12 myotubes + simvastatin, ATP luminescence, 48 h; scaled: DMSO 0, geranylgeraniol control 100 | rescue of ATP level, % at 7.49 µM;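 active means mean ATP rescue above about 67%, or every replicate alone reaching that limit, limit read from the data, passing the limit was not always enough; inconclusive means no clear call, values can overlap the other calls; inactive means mean under the limit and some replicate under it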;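 further: myotubes were challenged with 10 µM simvastatin during compound exposure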
esBAF inh: Bmi1 luciferase reporter increase in mESCs, primary screen, esBAF inhibitor project, mouse ES cells, Bmi1 luciferase knock-in, single point | actives 2% (n = 350,000) | AID 602393, 2012 | reporter increase, % at 12.5 µM | 24 h; 100% = twice the neutral-well signal; in the data active means activation above about 40%; inconclusive means no clear call, values can overlap the other calls;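 further: 0% = median of the plate's neutral control wells and 100% = double that signal; a rise in the Bmi1 reporter signal indicates esBAF inhibition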
Wnt bcat act: Wnt/beta-catenin pathway activators, primary screen, cell-based, plate reader, single point; actives 1.2% (n = 300,000); AID 743398, 2014; activation, % at 9.35 µM; Wnt/beta-catenin reporter cell assay, activator; in the data active means activation above about 30%, passing the limit was not always enough; inconclusive means no clear call, values can overlap the other calls;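 further: 0% = neutral control wells and 100% = positive control wells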
MITF act: activators of MITF-driven TRPM1 promoter reporter, primary screen, cell-based, SK-MEL-5, luciferase, single point | SK-MEL-5 TRPM1-promoter luciferase, 24 h; % of positive control, neutral wells = 0 | activation, % at 12.5 µM | actives 0.75% (n = 300,000) | AID 588334, 2011;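 active means mean activation of at least 80% with every replicate also reaching 80%; inconclusive means mean reaches 80% but some replicate falls short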;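 further: 0% = neutral control wells and 100% = parthenolide positive control wells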
The depositor's hits bear a star; ? = inconclusive; / = no result given. Shown are actives, neighbours in structure and some others; about 3% of the full set was active somewhere.

SMILES	C2C12 statin	esBAF inh	Wnt bcat act	MITF act
CCC(=O)N1[C@@H]2c3ccc(-c4ccc(F)cc4)c(=O)n3C[C@H]1[C@H](CO)[C@H]2C(=O)OC	-4	2	/	/
O=C(Cn1cc(C(=O)c2ccccc2F)c2ccccc21)NCc1ccco1	8	8	/	-11
COC(=O)[C@H]1[C@H](CO)[C@H]2Cn3c(ccc(-c4cccc(OC)c4)c3=O)[C@@H]1N2C(=O)c1ccccc1F	17	5	/	/
Cc1cc(C(=O)OCC(=O)Nc2ccccc2F)c(C)n1C1CC1	12	57*	9	85*
CC#CP(=O)(OC)C(O)(CF)c1ccccc1 (centres undefined)	105*	-4	-3	-7
CN(C)C(=O)[C@H]1[C@H](CO)[C@H]2Cn3c(cccc3=O)[C@@H]1N2CC1CC1	-5	-5	/	/
CC(=O)c1ccc(OC(=O)N(C)c2ccccc2)cc1	/	/	27	36
COC(=O)[C@H]1[C@H](CO)[C@H]2Cn3c(ccc(-c4cccc(OC)c4)c3=O)[C@@H]1N2CC1CC1	10	5	/	/
O=C(O)[C@H]1[C@H](CO)[C@H]2Cn3c(ccc(-c4cccnc4)c3=O)[C@@H]1N2S(=O)(=O)c1ccccc1F	20	-9	/	/
CCOc1ccc(C(C)=O)cc1Cc1c(O)[nH]c(=S)[nH]c1=O	5	6	1	/
C=CCOC(=O)C1=C(C)OC(N)=C(C(=O)OCC)C12C(=O)N(CC(N)=O)c1ccccc12 (centres undefined)	3	-5	/	-5
O=C(c1ccccc1)C1NC1c1ccccc1 (centres undefined)	-16	49*	-4	18
COC(=O)[C@H]1[C@H](CO)[C@H]2Cn3c(ccc(C4=CCCC4)c3=O)[C@@H]1N2S(=O)(=O)c1cn(C)cn1	-19	0	/	/
COC(=O)C1=C(c2ccc(OC)c(OC)c2)C[C@@H]2CC[C@H]1N2C(=O)NCCOc1ccc(OC)cc1	121*	1	-4	-8
Cc1ccccc1CS(=O)(=O)Cc1ccc(C(=O)N2CCC3(CC2)OCCO3)o1	/	/	-2	-10
Cc1ccccc1S(=O)(=O)N1[C@@H]2Cn3c(ccc(-c4cccnc4)c3=O)[C@H]1[C@@H](C(=O)O)[C@@H]2CO	-13	-3	/	/
O=C1NC(=S)NC(=O)C1=Cc1ccc(OCc2ccccc2)cc1	-10	44*	6	50
N#Cc1ccc(-c2ccc([C@H]3[C@H]4CN(C(=O)Cc5ccccc5)CCCCN4[C@H]3CO)cc2)cc1	8	4	/	/
CN1CC(C(=O)c2ccc(F)cc2)C(c2ccc(F)cc2)C1 (centres undefined)	-1	1	5	4
N=c1n(CCO)c2ccccc2n1Cc1ccccc1	86*	12	/	4
CN1CCC(N(C)c2nc(-c3ccc([N+](=O)[O-])cc3)nc3ccccc23)CC1	/	/	/	-60
c1ccc(CN2CCc3nc4ccccc4cc3C2)cc1	11	53*	19	/
Oc1cc(O)cc(/C=C/c2ccc(O)cc2O)c1	0	-7	/	94*
CN1C(=O)NC(=O)C(C)(C2=CCCCC2)C1=O (centres undefined)	4	28	0	100*
CCN(CC)C(=O)c1ccc2c(c1)C1C=CCC1C(C(=O)O)N2 (centres undefined)	125*	-2	-2	-10
SMILES	C2C12 statin	esBAF inh	Wnt bcat act	MITF act
Cc1cccc(C)c1NC1=NCCCS1	3	-4	-1	0
COc1cccc(OCc2cc(C(=O)N3C[C@H]4C[C@@H](C3)c3cccc(=O)n3C4)no2)c1	12	73*	28	101*
COC(=O)[C@H]1C[C@@H]1[C@H](NP(=O)(c1ccccc1)c1ccccc1)c1ccccc1	111*	-13	-2	2
COc1ccc(-c2cc(=NCCCCCC(=O)O)c3cc(C)ccc3o2)cc1	/	/	-2	18
Cc1ccc(-c2nn(Cc3ccccc3)cc2C=O)cc1	/	/	55*	44
CN(CC1COc2ccccc2O1)c1nc(-c2cccnc2)nc2ccccc12 (centres undefined)	108*	-9	/	16
CN1CC(C(=O)c2ccccc2)C(C(=O)c2ccccc2)C1 (centres undefined)	-13	57*	2	/
Cc1cc(C)c(NC2=NCCCS2)c(C)c1	82*	1	-1	11
COc1ccc(C#Cc2ccc([C@@H]3[C@H]4CN(C(=O)Cc5ccccc5)CCCCN4[C@H]3CO)cc2)cc1	-2	3	/	/
CC(=O)c1ccc(-c2ccccc2)cc1	/	34*	15	32
Cc1ccc(-c2nn(Cc3ccccc3)cc2C=O)cc1C	-25	88*	9	-5
CC#CP(=O)(OCC)C(O)(c1ccccc1)C(F)(F)F (centres undefined)	3	-7	/	-6
N#Cc1ccc(-c2ccc([C@H]3[C@@H](CO)N4CCCCN(C(=O)Cc5ccccc5)C[C@@H]34)cc2)cc1	19	-2	/	/
COC(=O)[C@@H]1[C@@H](CO)[C@@H]2Cn3c(cccc3=O)[C@H]1N2C(=O)C1CCC1	6	-2	/	/
CCOC(=O)C1=C(C)OC(N)=C(C(=O)OCC)[C@@]12C(=O)N(CC(N)=O)c1ccccc12	98*	15	-5	-6
CN(C)C(=O)Oc1ccc2c(c1)O/C(=C\c1ccc(Cl)cc1)C2=O	2	?	9	104*
CC=Cc1ccc2n(c1=O)C[C@H]1[C@H](CO)[C@@H](C(=O)O)[C@@H]2N1S(=O)(=O)c1ccccc1C (mixture of isomers)	-9	-1	/	/
Cc1cc(C(=O)OCC(=O)Nc2ccc(F)cc2F)c(C)n1C1CC1	0	10	-1	9
COc1ccc(S(=O)(=O)Cc2ccc(C(=O)N3CCC4(CC3)OCCO4)o2)cc1	113*	3	-2	0
COc1ccc(C(C)=O)cc1Cc1c(O)[nH]c(=S)[nH]c1=O	103*	-2	0	5
Cn1cc(CCC(=O)N2CCC3(CC2)OCCO3)c2ccccc21	112*	-5	-5	-4
CC(C)(C)C(=O)c1cn(CC(=O)NCc2ccco2)c2ccccc12	/	/	-1	85*
Cc1nn(CC(C)C)c(Cl)c1C(=O)NC1CCC(C)CC1 (centres undefined)	-15	66*	29	96*
CN1CCN(Cc2ccc3ccccc3c2)CC1	8	2	1	/
CN1[C@@H](CO)[C@@H]2c3ccccc3NC[C@@H]21	0	-8	/	/
COc1ccc(-c2cc(=NCC(=O)O)c3ccccc3o2)cc1	11	47*	/	11
COC(=O)[C@@H]1[C@@H](CO)[C@@H]2Cn3c(ccc(-c4ccccc4F)c3=O)[C@H]1N2CC1CCCC1	20	3	/	/
O=C1/C(=C/c2ccccc2)C[C@@]2(O)[C@H]3Cc4ccc(O)c5c4[C@@]2(CCN3CC2CC2)C1O5 (some centres undefined)	23	54*	/	-108
CC(C)(C)c1cc(O)ccc1O	/	/	0	/
